Results filed as inconclusive are left out. The source made the active and inactive calls. Unless noted, calls follow the shape of the dose curve; as a rule, active = well fitted curve in the direction sought with a large enough effect in the repeat runs; inconclusive = weak or mixed curves; inactive = no such curve, though single readings can be large; an effect the other way counts as inactive or inconclusive.
What was measured:
[1] = qHTS assay to identify small molecule agonists of the RXR signaling pathway - cell viability counter screen (AID 1159529); also: nearly all actives have a fitted effect of over 50% in size; also: potency is read from the fitted curve at half-maximal effect
Procedure, shortened: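 RXR-alpha-UAS-bla HEK 293T cells in medium with 2% charcoal-stripped FBS were pre-incubated 5 hr, then compound-treated 16 hr at 37 C. Viability was read by CellTiter-Glo luminescence in the same wells as the beta-lactamase assay, with tetraoctyl ammonium bromide as positive control.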

[2] = qHTS assay to identify small molecule antagonists of the retinoid acid receptor (RAR) signaling pathway - cell viability counter screen (AID 1159551); also: nearly all actives have a fitted effect of over 35% in size; also: potency is read from the fitted curve at half-maximal effect
Procedure, shortened: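 Retinol-stimulated (1 uM final) C3RL4 cells, compound 6 h, 37 C; readout CellTiter-Glo luminescence (ATP) after 30 min RT incubation.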

[3] = qHTS assay to identify small molecule antagonists of the estrogen related receptor (ERR) signaling pathway from Tox21 library - cell viability counter screen (AID 1224834); also: nearly all actives have a fitted effect of over 30% in size; also: potency is read from the fitted curve at half-maximal effect
Procedure, shortened: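 After 17.5 h of compound exposure at 37 C, ERR cells are incubated with CellTiter-Fluor for 30 min and fluorescence intensity serves as the viability measure.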

[4] = biological target: Luciferin 4-monooxygenase (Photinus pyralis) (UniProt P08659); assay: qHTS assay to identify small molecule inhibitors of firefly luciferase (AID 1224835); also: nearly all actives have a fitted effect of over 25% in size; also: potency is read from the fitted curve at half-maximal effect
Procedure, shortened: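 Inhibition of purified Photinus luciferase is measured by luminescence. Substrate levels (D-luciferin, ATP) sit at their KM values. Each compound is tested in a concentration series.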

[5] = qHTS assay to identify small molecule agonists of the constitutive androstane receptor (CAR) signaling pathway - cell viability counter screen (AID 1224836); also: nearly all actives have a fitted effect of over 45% in size; also: potency is read from the fitted curve at half-maximal effect
Procedure, shortened: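 HepG2 cells stably carrying hCAR and a CYP2B6-2.2kb reporter; 15-concentration compounds plus PK11195 (final 0.75 uM), 23 hr at 37 C/5% CO2. Viability read by CellTiter-Fluor fluorescence.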

[6] = qHTS assay to identify small molecule antagonists of the constitutive androstane receptor (CAR) signaling pathway - cell viability counter screen (AID 1224837); also: nearly all actives have a fitted effect of over 45% in size; also: potency is read from the fitted curve at half-maximal effect
Procedure, shortened: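 Counter screen run in HepG2-CYP2B6-hCAR cells: 4 hr settle, compound titration (15 concentrations) with 50 nM CITCO, 23 hr at 37 C/5% CO2, CellTiter-Fluor fluorescence.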

[7] = biological target: Nuclear receptor subfamily 1 group I member 3 (Homo sapiens) (UniProt Q14994); assay: qHTS assay to identify small molecule antagonists of the constitutive androstane receptor (CAR) signaling pathway (AID 1224838);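 also: HepG2 cells stably expressing hCAR with CYP2B6 luciferase reporter stimulated by CITCO; nearly all actives have a fitted effect of over 40% in size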; also: potency is read from the fitted curve at half-maximal effect
Procedure, shortened: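 Cell line: HepG2 double-stable for hCAR and CYP2B6-2.2kb reporter. Agonist: CITCO, 50 nM final. Compounds: 15 concentrations, 24 h, 37 C. Detection: ONE-Glo luminescence.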

[8] = qHTS assay to identify small molecule antagonists of the estrogen related receptor signaling pathway with the pleiotropic PPARgamma coactivator (PGC) from Tox21 10K library - cell viability counter screen (AID 1224840; active = well fitted cell-killing curve with a large enough effect in the repeat runs, not every such curve was filed as active; also: nearly all actives have a fitted effect of over 40% in size; also: potency is read from the fitted curve at half-maximal effect)
Procedure, shortened: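 Following seeding of 2,000 PGC/ERR cells/well and 6 hours' incubation, test compounds were delivered in DMSO. The plates then sat 17.5 hours at 37 C before a fluorogenic live-cell protease reagent (CellTiter-Fluor) was read after 30 min.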

[9] = biological target: Thyrotropin receptor (Homo sapiens) (UniProt P16473); assay: qHTS assay to identify small molecule agonists of the thyroid stimulating hormone receptor (TSHR) signaling pathway (AID 1224843; calls by dose curve; also: nearly all actives have a fitted effect of over 45% in size; also: potency is read from the fitted curve at half-maximal effect)
Procedure, shortened: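 Screening of the Tox21 10K collection used HEK293 cells engineered with TSHR at 800 cells per well. After a 30-min room-temperature compound exposure, HTRF cAMP reagents were added and fluorescence recorded 1 h later.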

[10] = biological target: Nuclear receptor subfamily 1 group I member 3 (Homo sapiens) (UniProt Q14994); assay: qHTS assay to identify small molecule agonists of the constitutive androstane receptor (CAR) signaling pathway (AID 1224839); also: nearly all actives have a fitted effect of over 15% in size; also: potency is read from the fitted curve at half-maximal effect
Procedure, shortened: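 HepG2 cells stably co-transfected with hCAR and a CYP2B6-2.2kb luciferase reporter; compounds at 15 concentrations with 0.75 uM PK11195 present. After 24 hr at 37 C, luciferase read by ONE-Glo luminescence.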

[11] = qHTS assay to identify small molecule antagonists of the estrogen related receptor signaling pathway with the pleiotropic PPARgamma coactivator (PGC) from Tox21 10K library (AID 1224841; call rule not given here; also: actives are mostly falling curves and most rising ones were filed inactive; nearly all actives have a fitted effect of over 50% in size; also: potency is read from the fitted curve at half-maximal effect)
Procedure, shortened: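 qHTS antagonist format: PGC/ERR cells, 2k/well, compound in DMSO by pin transfer after 6 h attachment, 18 h treatment at 37 C, One-Glo luminescence read at 30 min.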

[12] = qHTS assay to identify small molecule agonists of the estrogen related receptor signaling pathway with the pleiotropic PPARgamma coactivator (PGC) from Tox21 10K library (AID 1224842); also: nearly all actives have a fitted effect of over 15% in size
Procedure, shortened: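 Luminescence from One-Glo (30 min, room temperature) measured after PGC/ERR cells had 18 h at 37 C with pinned compound (23 nL in DMSO). Cells had been seeded at 2,000 per well and pre-incubated 6 h.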

[13] = qHTS assay to identify small molecule agonists of the retinoic acid receptor (RAR) signaling pathway (AID 1159553)
Procedure, shortened: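 Reporter readout comes from luciferase under RARE control in C3RL4 cells; compound exposure lasts 6 hr at 37 C in 5% CO2, and luminescence is recorded following a 30 min room-temperature incubation with reagent.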

[14] = qHTS assay to identify small molecule antagonists of the estrogen related receptor (ERR) signaling pathway - cell viability counter screen (AID 1224818); also: series mostly up to about 46 µM
Procedure, shortened: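 After a 6 h pre-incubation, ERR cells were dosed by pin tool with compounds, positive/negative controls or DMSO alone. Following 17.5 h at 37 C and 30 min with CellTiter-Fluor, fluorescence was recorded.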

[15] = qHTS assay to identify small molecule antagonists of the estrogen related receptor signaling pathway with the pleiotropic PPARgamma coactivator (PGC) cell viability counter screen (AID 1224822; also: series mostly up to about 46 µM)
Procedure, shortened: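 PGC/ERR cells were plated at 2,000 per well and allowed 6 h to settle before compound addition. Following 17.5 h at 37 C, CellTiter-Fluor reagent was added and fluorescence was read 30 min later.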

[16] = qHTS assay to identify small molecule antagonists of the estrogen related receptor (ERR) signaling pathway (AID 1224819;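 also: luminescence from an ERR-driven luciferase reporter measured with One-Glo reagent; series mostly up to about 46 µM; nearly all actives have a fitted effect of over 50% in size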)
Procedure, shortened: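 Luminescence readout (One-Glo, 30 min, RT) of ERR cell line after 18 h compound exposure at 37 C; cells seeded 2,000/well, pre-incubated 6 h, compounds pinned from DMSO stocks.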

[17] = qHTS assay to identify small molecule agonists of the estrogen related receptor (ERR) signaling pathway (AID 1224820)
Procedure, shortened: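 Cells: ERR line from NTP, 2,000/well. Pre-incubation 6 h, 37 C/5% CO2. Compound (DMSO) pin transfer, 18 h 37 C. One-Glo, 30 min RT, luminescence.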

[18] = system: estrogen-related receptor alpha (ERRalpha) with PGC-1alpha coactivator, human; assay: qHTS assay to identify small molecule antagonists of the estrogen related receptor signaling pathway with the pleiotropic PPARgamma coactivator (PGC) (AID 1224821; calls by dose curve;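 also: series mostly up to about 46 µM; lower luminescence signal means antagonism of PGC/ERR signalling; nearly all actives have a fitted effect of over 50% in size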)
Procedure, shortened: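 Luminescent read-out (One-Glo, 30 min at room temperature) following 18 h treatment of PGC/ERR cells at 37 C with compounds delivered in DMSO. Cells had settled 6 h at 37 C/5% CO2 before dosing.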

[19] = qHTS assay to identify small molecule agonists of the estrogen related receptor signaling pathway with the pleiotropic PPARgamma coactivator (PGC) (AID 1224823)
Procedure, shortened: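 Steps: plate PGC/ERR cells at 2,000 cells/well; incubate 6 h, 37 C/5% CO2; pin-transfer compounds (DMSO); incubate 18 h, 37 C; add One-Glo; 30 min RT; read luminescence.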

Measured: Potency

Chain of Nuclear receptor subfamily 1 group I member 3 (Homo sapiens) (Q14994 whole entry, looked up): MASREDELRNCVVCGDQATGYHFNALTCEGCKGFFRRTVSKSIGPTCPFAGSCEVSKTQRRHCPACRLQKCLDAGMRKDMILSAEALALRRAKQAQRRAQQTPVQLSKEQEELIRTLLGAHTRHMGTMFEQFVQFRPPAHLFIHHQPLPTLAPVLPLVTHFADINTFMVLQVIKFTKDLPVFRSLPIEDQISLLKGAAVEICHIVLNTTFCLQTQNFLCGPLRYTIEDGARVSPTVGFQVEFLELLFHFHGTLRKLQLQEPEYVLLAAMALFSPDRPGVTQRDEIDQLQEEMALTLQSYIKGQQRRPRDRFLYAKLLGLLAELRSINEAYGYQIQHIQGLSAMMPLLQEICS
Chain of Luciferin 4-monooxygenase (Photinus pyralis) (P08659 whole entry, looked up): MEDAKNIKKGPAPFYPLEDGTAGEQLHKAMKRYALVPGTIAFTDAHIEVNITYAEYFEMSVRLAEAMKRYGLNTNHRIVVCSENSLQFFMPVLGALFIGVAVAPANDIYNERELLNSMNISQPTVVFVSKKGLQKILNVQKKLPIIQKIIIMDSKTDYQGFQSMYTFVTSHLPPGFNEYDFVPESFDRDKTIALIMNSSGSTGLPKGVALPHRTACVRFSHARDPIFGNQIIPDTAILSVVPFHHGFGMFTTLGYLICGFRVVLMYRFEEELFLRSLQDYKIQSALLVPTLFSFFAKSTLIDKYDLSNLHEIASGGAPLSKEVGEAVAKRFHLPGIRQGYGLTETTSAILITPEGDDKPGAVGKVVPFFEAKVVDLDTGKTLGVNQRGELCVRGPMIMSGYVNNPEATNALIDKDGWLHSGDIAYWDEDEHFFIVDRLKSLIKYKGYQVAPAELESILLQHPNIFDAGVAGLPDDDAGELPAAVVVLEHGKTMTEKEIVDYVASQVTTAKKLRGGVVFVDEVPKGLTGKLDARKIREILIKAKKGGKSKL
Chain of Thyrotropin receptor (Homo sapiens) (P16473 whole entry, looked up): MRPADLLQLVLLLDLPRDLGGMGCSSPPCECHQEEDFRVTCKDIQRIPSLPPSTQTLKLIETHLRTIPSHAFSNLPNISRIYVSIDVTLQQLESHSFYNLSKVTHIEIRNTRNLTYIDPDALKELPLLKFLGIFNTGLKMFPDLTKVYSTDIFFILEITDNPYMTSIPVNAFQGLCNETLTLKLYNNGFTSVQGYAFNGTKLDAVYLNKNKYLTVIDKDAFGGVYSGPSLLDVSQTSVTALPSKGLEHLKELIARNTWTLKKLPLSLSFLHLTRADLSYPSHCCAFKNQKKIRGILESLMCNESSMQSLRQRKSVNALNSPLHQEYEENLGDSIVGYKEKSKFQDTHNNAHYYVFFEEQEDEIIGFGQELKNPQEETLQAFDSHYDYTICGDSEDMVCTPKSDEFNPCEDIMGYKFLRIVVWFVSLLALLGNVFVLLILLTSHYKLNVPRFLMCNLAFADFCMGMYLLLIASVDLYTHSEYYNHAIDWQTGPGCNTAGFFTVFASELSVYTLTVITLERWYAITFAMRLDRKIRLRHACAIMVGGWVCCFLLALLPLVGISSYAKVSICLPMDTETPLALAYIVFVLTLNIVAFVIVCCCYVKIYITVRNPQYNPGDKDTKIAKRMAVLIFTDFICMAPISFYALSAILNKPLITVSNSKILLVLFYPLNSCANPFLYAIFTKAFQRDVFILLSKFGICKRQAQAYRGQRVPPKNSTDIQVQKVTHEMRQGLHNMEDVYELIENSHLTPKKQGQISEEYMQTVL

CC[C@H](c1ccc(O)cc1)[C@@H](CC)c1ccc(O)cc1
active: [1] 49 µM | [3] 27.3 µM | [7] 0.473 µM
inactive: [2] | [4] | [5] | [6] | [8]

CCCC/C=C/CCCCO
inactive: [1] | [2] | [3] | [4] | [5] | [6] | [8] | [9]

O=C(O)c1cc(O)c2c(c1)C(=O)c1cccc(O)c1C2=O
inactive: [1] | [2] | [3] | [4] | [5] | [7] | [10] | [8] | [9]

Clc1ccc2n[nH]nc2c1
inactive: [1] | [2] | [3] | [4] | [5] | [6] | [7] | [10] | [8] | [9]

CC[C@H]1O[C@]2(CC[C@@H]1C)C[C@@H]1C[C@@H](C/C=C(\C)C[C@@H](C)/C=C/C=C3\CO[C@@H]4[C@H](O)C(C)=C[C@@H](C(=O)O1)[C@]34O)O2
active: [1] 19.3 µM | [2] 68 µM | [3] 60.6 µM | [5] 68 µM | [6] 60.6 µM | [8] 60.6 µM | [11] 19.2 µM
inactive: [4] | [10] | [12] | [9]

COC(=O)C1=C(C)NC(C)=C(C(=O)OCCc2ccc(N3CCN(C(c4ccccc4)c4ccccc4)CC3)cc2)C1c1cccc([N+](=O)[O-])c1 (centres undefined)
inactive: [1] | [2] | [3] | [4] | [5] | [6] | [8]

O=C(Oc1ccccc1)c1ccccc1C(=O)Oc1ccccc1
inactive: [1] | [2] | [13] | [4] | [5] | [6] | [7] | [10]

COC(=O)c1cc(Cl)ccc1OC
inactive: [1] | [2] | [3] | [4] | [5] | [6] | [10] | [8] | [9]

CNC(=O)c1ccccc1
inactive: [1] | [2] | [3] | [4] | [5] | [6] | [9]

CCCCCCCCCCCCCCCC[N+](C)(C)CCN(Cc1ccc(OC)cc1)c1ncccn1
active: [1] 5.35 µM | [2] 29.8 µM | [3] 29.8 µM
inactive: [4] | [10] | [8] | [12] | [9]

O=Cc1cc(O)ccc1Br
inactive: [1] | [2] | [3] | [5] | [6] | [8]
active: [4] 57.2 µM

CSc1ccc(/C=C2/C(C)=C(CC(=O)O)c3cc(F)ccc32)cc1
inactive: [1] | [2] | [13] | [5] | [6] | [7] | [10] | [11] | [12] | [9]

CCCCCCCC[P+](CCCCCCCC)(CCCCCCCC)CCCCCCCC
inactive: [10] | [12] | [9]
active: [1] 3.87 µM | [2] 54.2 µM | [3] 9.63 µM | [4] 62.9 µM | [5] 1.92 µM | [6] 3.83 µM | [7] 10.8 µM | [8] 10.8 µM

CCCCCCCC/C=C\CCCCCCCCOCCO
active: [1] 22.6 µM | [3] 35.5 µM | [5] 25.1 µM | [6] 31.6 µM | [8] 63.1 µM
inactive: [2] | [4] | [10]

C/C=C1/C(=O)C[C@H]2[C@@H]3CCC4=CC(=O)CC[C@]4(C)[C@H]3CC[C@]12C
active: [3] 60.9 µM | [10] 8.61 µM
inactive: [1] | [2] | [4]

CC(C)C(C)(C)C(C)(C)C(C)(C)S
inactive: [1] | [2] | [14] | [15] | [3] | [4] | [5] | [6] | [8] | [9]

CCN(C(=O)N(CC)c1ccccc1)c1ccccc1
inactive: [1] | [2] | [13] | [4] | [5] | [6] | [12]
active: [9] 61.1 µM

CCCCC(CC)COC(=O)c1ccccc1C(=O)O (centres undefined)
not listed: [7] | [9] | [11] | [13]
inactive: all other assays above

Nc1ccc(N)c2ccccc12
active: [1] 21.8 µM | [2] 68.5 µM | [3] 30.6 µM | [5] 30.6 µM | [6] 30.6 µM | [8] 54.4 µM
inactive: [4] | [10] | [12] | [9]

— PubChem BioAssay (Tox21)
